Article PMC5700166
Residue numbers refer to the chain shown, from its start.

Tests used:
Test in all cases: protein-binding microarray (PBM); PBM: ~300 nM protein, 6 mM HEPES pH 7.8, 80 mM KCl, 0.5 mM EDTA, 0.5 mM EGTA, 6% glycerol, 35 ng/ul poly-dIdC, 1% milk, 1 h, room temperature; Ap Aiptasia and Nv Nematostella (sea anemones) / Co Capsaspora / Aq Amphimedon (sponge) / Dm Drosophila / Hu human; RHD is the Rel homology domain; high values mean tight binding
Conditions in all cases: dsDNA, one strand shown
GST-Ap-NF-kB RHD = molecular target: T1, GST-Ap-NF-kB RHD (Exaiptasia pallida (Aiptasia), UniProt A0A913YAJ5 2-422)
T1 sequence: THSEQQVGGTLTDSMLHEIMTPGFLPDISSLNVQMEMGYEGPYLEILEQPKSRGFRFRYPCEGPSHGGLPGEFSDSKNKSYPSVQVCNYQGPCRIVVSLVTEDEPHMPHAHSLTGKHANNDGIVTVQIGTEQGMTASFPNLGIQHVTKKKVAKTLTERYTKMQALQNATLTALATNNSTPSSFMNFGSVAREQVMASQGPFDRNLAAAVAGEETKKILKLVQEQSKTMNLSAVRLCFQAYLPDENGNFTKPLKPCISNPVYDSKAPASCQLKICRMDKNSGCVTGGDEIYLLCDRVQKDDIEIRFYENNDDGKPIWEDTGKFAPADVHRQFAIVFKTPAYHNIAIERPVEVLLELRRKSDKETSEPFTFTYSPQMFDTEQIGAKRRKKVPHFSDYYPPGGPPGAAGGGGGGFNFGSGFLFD

[1] = molecular target: T2, GST-Nv-NF-kB (Cys allele) (Nematostella vectensis, UniProt E5G601 2-411)
T2 sequence: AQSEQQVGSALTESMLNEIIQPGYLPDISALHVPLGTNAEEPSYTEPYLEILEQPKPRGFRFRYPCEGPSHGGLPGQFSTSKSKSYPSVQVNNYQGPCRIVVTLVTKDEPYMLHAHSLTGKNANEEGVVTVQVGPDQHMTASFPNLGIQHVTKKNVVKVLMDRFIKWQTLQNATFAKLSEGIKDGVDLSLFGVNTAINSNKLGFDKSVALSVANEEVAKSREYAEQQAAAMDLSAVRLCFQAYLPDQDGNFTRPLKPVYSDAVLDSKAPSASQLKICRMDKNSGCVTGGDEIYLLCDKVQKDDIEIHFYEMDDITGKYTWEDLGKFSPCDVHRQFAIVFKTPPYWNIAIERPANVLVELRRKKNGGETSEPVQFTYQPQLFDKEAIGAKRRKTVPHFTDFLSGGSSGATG

[2] = molecular target: T3, GST-Nv-NF-kB (Ser allele) (Nematostella vectensis, UniProt A7UNT2 2-411)
T3 sequence: T2 sequence with Q21R, C66S, S207N, E215Q, V217A, E225K, A268E, D399E

GST-Dm-Relish = molecular target: T4, GST-Dm-Relish (Drosophila melanogaster, UniProt Q94527 99-473)
T4 sequence: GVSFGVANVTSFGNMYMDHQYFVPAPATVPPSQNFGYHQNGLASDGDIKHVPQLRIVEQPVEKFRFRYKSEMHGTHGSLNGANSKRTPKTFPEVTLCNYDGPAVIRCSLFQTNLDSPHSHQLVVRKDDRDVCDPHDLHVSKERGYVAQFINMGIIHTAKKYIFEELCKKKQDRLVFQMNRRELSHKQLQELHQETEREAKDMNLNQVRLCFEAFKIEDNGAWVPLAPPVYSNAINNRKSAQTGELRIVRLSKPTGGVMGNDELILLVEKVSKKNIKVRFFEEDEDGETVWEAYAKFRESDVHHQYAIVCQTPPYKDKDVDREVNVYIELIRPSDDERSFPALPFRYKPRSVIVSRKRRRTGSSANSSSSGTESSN

GST-Aq-NF-kB = molecular target: T5, GST-Aq-NF-kB (Amphimedon queenslandica, UniProt A9Y5G7 2-389)
T5 sequence: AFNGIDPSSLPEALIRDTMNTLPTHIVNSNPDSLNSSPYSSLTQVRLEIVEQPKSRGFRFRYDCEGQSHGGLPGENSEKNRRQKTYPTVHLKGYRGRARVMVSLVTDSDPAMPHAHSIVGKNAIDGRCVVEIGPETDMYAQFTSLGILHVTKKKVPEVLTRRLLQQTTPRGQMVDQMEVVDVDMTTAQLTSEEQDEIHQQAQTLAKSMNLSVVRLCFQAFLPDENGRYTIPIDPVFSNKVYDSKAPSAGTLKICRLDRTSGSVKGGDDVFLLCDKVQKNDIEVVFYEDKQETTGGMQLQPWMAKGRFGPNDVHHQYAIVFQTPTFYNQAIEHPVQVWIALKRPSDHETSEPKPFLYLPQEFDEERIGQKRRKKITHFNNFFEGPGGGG

GST-Hu-p50 = GST-Hu-p50 (Homo sapiens, UniProt P19838 7-356)
GST-Co-NF-kB = molecular target: T6, GST-Co-NF-kB (Capsaspora owczarzaki, UniProt F1ARL5 200-546)
T6 sequence: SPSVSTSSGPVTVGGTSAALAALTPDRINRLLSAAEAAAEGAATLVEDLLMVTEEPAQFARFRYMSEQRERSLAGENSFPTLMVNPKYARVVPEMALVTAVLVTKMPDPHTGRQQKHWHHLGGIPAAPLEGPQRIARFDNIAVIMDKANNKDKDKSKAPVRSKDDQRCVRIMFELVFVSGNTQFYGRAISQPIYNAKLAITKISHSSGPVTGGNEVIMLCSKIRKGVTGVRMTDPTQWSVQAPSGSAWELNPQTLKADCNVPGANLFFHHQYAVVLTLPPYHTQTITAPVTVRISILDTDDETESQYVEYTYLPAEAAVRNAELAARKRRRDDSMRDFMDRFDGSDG

GST-Hu-p50, sequence (P19838 7-356): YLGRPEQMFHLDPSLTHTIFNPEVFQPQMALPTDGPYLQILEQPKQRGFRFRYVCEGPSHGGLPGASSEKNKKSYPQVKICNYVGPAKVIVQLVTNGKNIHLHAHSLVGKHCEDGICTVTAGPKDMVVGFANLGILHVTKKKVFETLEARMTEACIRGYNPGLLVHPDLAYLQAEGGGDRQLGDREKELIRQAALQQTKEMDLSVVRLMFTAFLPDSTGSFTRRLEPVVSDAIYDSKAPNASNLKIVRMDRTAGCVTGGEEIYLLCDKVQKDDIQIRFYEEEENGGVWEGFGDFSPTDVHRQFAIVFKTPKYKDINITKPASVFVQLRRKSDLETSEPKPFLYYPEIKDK

Sequence | binding signal (GST-Ap-NF-kB RHD) [z-score] | binding signal [1] [z-score] | binding signal [2] [z-score] | binding signal (GST-Dm-Relish) [z-score] | binding signal (GST-Aq-NF-kB) [z-score] | binding signal (GST-Hu-p50) [z-score] | binding signal (GST-Co-NF-kB) [z-score]
CCGATTAACATCAGGGAGGTACCTGATGTTAATCGGGTCTTGATTCGCTTGACGCTGCTG | 3.34 | 2.59 | 2.93 | 5.13 | 3.92 | 2.03 | 
CCGATTAACATCAAGGGACTTTCTGATGTTAATCGGGTCTTGATTCGCTTGACGCTGCTG | 7.14 | 9.44 | 8.36 | 7.3 | 7.13 | 5.98 | 
CCGATTAACATCAGGGGAGGTTATGATGTTAATCGGGTCTTGATTCGCTTGACGCTGCTG | 4.62 | 3.22 | 4.77 | 1.82 | 3.84 | 3.74 | 4.52
CCGATTAACATCAGGAAAGACCCTGATGTTAATCGGGTCTTGATTCGCTTGACGCTGCTG | 2.17 | 4.11 | 1.92 | 4.41 | 6.37 | 3.3 | 
CCGATTAACATCAGGGGAATGCATGATGTTAATCGGGTCTTGATTCGCTTGACGCTGCTG | 5.82 | 7.06 | 7.76 | 3.2 | 4.86 | 5.41 | 5.53
CCGATTAACATCAGAAAATACCCTGATGTTAATCGGGTCTTGATTCGCTTGACGCTGCTG | 5.86 | 8.27 | 7.72 | 6.76 | 7.37 | 6.32 | 1.93
CCGATTAACATCAGGAGTGTCCCTGATGTTAATCGGGTCTTGATTCGCTTGACGCTGCTG | 2.12 | 2.48 | 1.44 | 1.23 | 4.83 | 1.29 | 1.05
CCGATTAACATCAGGAAAGTCCCTGATGTTAATCGGGTCTTGATTCGCTTGACGCTGCTG | 7.69 | 10.6 | 8.2 | 8.43 | 9.81 | 7.09 | 
CCGATTAACATCAGGGAAGGCCCTGATGTTAATCGGGTCTTGATTCGCTTGACGCTGCTG | 4.52 | 4.31 | 1.93 | 8.94 | 6.45 | 2.96 | 
CCGATTAACATCAGAAACTCCCATGATGTTAATCGGGTCTTGATTCGCTTGACGCTGCTG | 3.34 | 3.45 | 2.93 | 3.38 | 3.7 | 2.9 | 
CCGATTAACATCAGGAAACCACCTGATGTTAATCGGGTCTTGATTCGCTTGACGCTGCTG | 4.41 | 4.04 | 3.92 | 7.57 | 6.62 | 6.09 | 
CCGATTAACATCACGAAAGTCCCTGATGTTAATCGGGTCTTGATTCGCTTGACGCTGCTG | 6.26 | 6.77 | 7.54 | 5.86 | 5.78 | 5.45 | 
CCGATTAACATCAGGGACATCCCTGATGTTAATCGGGTCTTGATTCGCTTGACGCTGCTG | 5.51 | 6.99 | 4.22 | 7.71 | 7.32 | 3.84 | 
CCGATTAACATCAGGGAGTTCACTGATGTTAATCGGGTCTTGATTCGCTTGACGCTGCTG | 2.23 | 2.42 | 1.78 | 5.79 | 4.22 | 2.32 | 
CCGATTAACATCAGGAGAGTCCCTGATGTTAATCGGGTCTTGATTCGCTTGACGCTGCTG | 4.86 | 5.29 | 3.96 | 3.65 | 7.1 | 3.89 | 
CCGATTAACATCACGGTTATTCCTGATGTTAATCGGGTCTTGATTCGCTTGACGCTGCTG | 1.09 | 1.52 | 2.15 | 3.64 | 2.03 | 3.59 | 
CCGATTAACATCAGGATAGCCCCTGATGTTAATCGGGTCTTGATTCGCTTGACGCTGCTG | 4 | 4.29 | 2.73 | 2.38 | 5.49 | 3.65 | 
CCGATTAACATCAGGGGGTATTATGATGTTAATCGGGTCTTGATTCGCTTGACGCTGCTG | 7.58 | 5.39 |  | 4.91 | 5.8 | 5.39 | 4.88
CCGATTAACATCAACAACCCCCCTGATGTTAATCGGGTCTTGATTCGCTTGACGCTGCTG | 6.24 | 4.31 |  | 6.01 | 5.18 | 5.38 | 4.22
CCGATTAACATCAGGGTACTACCTGATGTTAATCGGGTCTTGATTCGCTTGACGCTGCTG | 2.34 | 1.63 | 2.2 | 1.62 | 4.13 | 1.43 | 
CCGATTAACATCAGAAAAATACCTGATGTTAATCGGGTCTTGATTCGCTTGACGCTGCTG | 1.31 | 2.43 | 3.74 | 4.9 | 3.17 | 3.16 | 
CCGATTAACATCACATATCCCCCTGATGTTAATCGGGTCTTGATTCGCTTGACGCTGCTG | 6.5 | 5.23 |  | 3.26 | 4.79 | 5.03 | 5.73
CCGATTAACATCAGGATAGTCCCTGATGTTAATCGGGTCTTGATTCGCTTGACGCTGCTG | 5.8 | 5.23 | 4.11 | 2.84 | 6.61 | 4.05 | 
